Reference: PubChem BioAssay (NCI)
This is part of a sample that, as a whole, favours compounds with a hit. Of some 83,000 tested, about 20% had one in any assay.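 Assay: single dose, 48 h. Readout: percent growth (0 = no net growth; negative = cell death). Active: <10.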 Unmarked numbers belong to inactive results. Active and inactive are the calls of the source.

Experiments:
Test in all cases: NCI-60 one-dose screen, 48 h (100 = growth as untreated, 0 = no growth, -100 = all killed)
Details in all cases: 10 µM unless noted
SK-MEL-2 melanoma = test system: SK-MEL-2 melanoma
EKVX NSCLC = test system: EKVX NSCLC
SN12C renal = test system: SN12C renal
UO-31 renal = test system: UO-31 renal
TK-10 renal = test system: TK-10 renal
ACHN renal = test system: ACHN renal
CAKI-1 renal = test system: CAKI-1 renal
A498 renal = test system: A498 renal
CCRF-CEM leukemia = test system: CCRF-CEM leukemia
MOLT-4 leukemia = test system: MOLT-4 leukemia
SR leukemia = test system: SR leukemia
RPMI-8226 leukemia = test system: RPMI-8226 leukemia
OVCAR-8 ovarian = test system: OVCAR-8 ovarian
OVCAR-5 ovarian = test system: OVCAR-5 ovarian
OVCAR-4 ovarian = test system: OVCAR-4 ovarian
SK-OV-3 ovarian = test system: SK-OV-3 ovarian
IGROV1 ovarian = test system: IGROV1 ovarian
OVCAR-3 ovarian = test system: OVCAR-3 ovarian
HS 578T breast = test system: HS 578T breast
NCI/ADR-RES ovarian = test system: NCI/ADR-RES ovarian

SMILES	growth (SK-MEL-2 melanoma)	growth (EKVX NSCLC)	growth (SN12C renal)	growth (UO-31 renal)	growth (TK-10 renal)	growth (ACHN renal)	growth (CAKI-1 renal)	growth (A498 renal)	growth (CCRF-CEM leukemia)	growth (MOLT-4 leukemia)	growth (SR leukemia)	growth (RPMI-8226 leukemia)	growth (OVCAR-8 ovarian)	growth (OVCAR-5 ovarian)	growth (OVCAR-4 ovarian)	growth (SK-OV-3 ovarian)	growth (IGROV1 ovarian)	growth (OVCAR-3 ovarian)	growth (HS 578T breast)	growth (NCI/ADR-RES ovarian)
Cc1ccc(C2CCCCC2)cc1Br	99%	98.9%	101%	83.2%	98.7%	101%	90.3%	88.6%	103%	110%	91.4%	100%	98.4%	94.3%	119%	96.5%	101%	104%	96.4%	97.7%
COC(=O)C1(CC(C)=O)NC(=S)NC(=O)C1C#N (stereo not given)	119%	96.4%	101%	92.2%	103%	109%	94.6%	147%	101%	108%	99.1%	114%	112%	107%	117%	117%	111%	122%	96.1%	103%
CCOP(=O)(OCC)/C(=C\N1C(=O)CC(=O)NC1=S)C(=O)OC	118%	98.9%	101%	90%	112%	99.5%	97.4%	87.7%	103%	100%	96.7%	101%	97.6%	98.7%	94.3%	104%	103%	114%	98.4%	104%
C=CCc1cc(OC)c(OC)c(OC)c1	108%	111%	99.5%	105%	104%	108%	100%	100%	104%	104%	107%	110%	102%	99.2%	112%	114%	110%	93.1%	103%	105%
N#Cc1ccc(OC(=O)Nc2c(Cl)cc(Cl)cc2Cl)cc1	118%	107%	98.2%	83.1%	104%	104%	89.7%	125%	99.3%	111%	101%	107%	105%	103%	109%	99.7%	98.7%	112%	106%	111%
C=CCNC(=S)N/C=C(/C(=O)c1ccccc1)c1ccccc1	120%	106%	93.6%	95.3%	107%	97.7%	101%	98%	101%	99.2%	95.4%	101%	117%	97.7%	110%	110%	106%	112%	103%	104%
NNc1ncnc2c1ncn2C1OC(CO)C(O)C1O (stereo not given)	73.5%	60.5%	27.7%	38.1%	52.8%	15.2%	36.1%	43%	72%	109%	17.5%	51.8%	25.6%	54.7%	45%	2.11% (active)	66.7%	9.24% (active)	53%	24.3%
NC(=O)N1CCOCC1	105%	108%	109%	79.8%	92.4%	110%	115%	92.7%	88.9%	93.7%	89.8%	94.8%	103%	108%	103%	103%	113%	103%	113%	113%
O=C(O)c1cc(I)ccc1O	107%	100%	95.3%	90.7%	93.3%	97.6%	103%	126%	99.3%	108%	103%	107%	109%	97.5%	107%	103%	114%	116%	111%	98%
Cc1ccc2[nH]c3ccccc3c2c1	109%	108%	109%	91.3%	106%	110%	97.3%	82.5%	92.8%	94.4%	79.6%	106%	98.4%	105%	100%	113%	107%	104%	106%	109%
O=C(NCCc1ccccc1)/C(=C\c1ccc(Cl)cc1Cl)NC(=O)c1ccccc1	114%	96%	96.1%	88.5%	96.6%	98.9%	92.9%	87.5%	97.9%	94.7%	87.6%	92%	95.3%	101%	98.7%	97.6%	96.3%	94.1%	96.4%	91.8%
O=C(O)C1CSC(c2ccccc2)N1 (stereo not given)	89.2%	99.1%	93.2%	91.6%	95.6%	94.4%	105%	81%	121%	115%	115%	107%	106%	98.2%	111%	99.5%	105%	104%	88.4%	99.2%
CCOC(=O)C(COS(C)(=O)=O)(COS(C)(=O)=O)C(=O)OCC	114%	102%	104%	95.7%	111%	103%	100%	97.5%	105%	96.3%	90.9%	110%	103%	105%	107%	104%	104%	106%	104%	103%
O=C(Nc1cccc(Cl)c1)c1ccc(Cl)cc1Cl	95.6%	84.3%	92.9%	82.7%	90.1%	99.7%	92.2%	87.8%	89.6%	87.9%	81.4%	84.5%	97.4%	95.8%	107%	95%	107%	98%	92.7%	103%
C/C(=N\O)c1ccccn1	94.9%	107%	91.4%	88.1%	95.8%	105%	95.3%	108%	96.5%	116%	94.5%	102%	97.7%	106%	97.3%	109%	110%	106%	95.5%	100%
